Test results reported in PubChem BioAssay.
The source made the active and inactive calls.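 How the source made its calls, unless noted: active means thallium flux through the channel raised or lowered by more than 3 SD from vehicle-only wells, actives on both sides; inactive means the rest.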

Experiments:
[1] = liver-stage malaria parasite growth inhibition, primary screen, cell-based, HepG2, luciferase luminescence, HepG2 viability (AID 624349; in the data active means parasite load remaining mostly below about 12%, no sharp cut-off; inactive means mostly above about 10%;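 further: 100% = mean of DMSO negative control wells on the same plate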); details: P. berghei liver stage in HepG2, luciferase luminescence, concentration not given here; parasite load remaining: stronger effect = lower value; viability: measured here: HepG2 viability without parasites
[2] = Cy5 fluorescence interference with SSB-bound oligo, artefact control for HCV NS3 helicase inhibitor project, biochemical, NIH Clinical Collection, E. coli SSB (AID 743268; call rule not given here)
[3] = system: Hepatitis C virus NS3 helicase; assay: HCV NS3 helicase inhibitors, primary screen, biochemical, fluorescence polarization, NIH Clinical Collection (AID 743270; call rule not given here); details: NS3 helicase binding to Cy5-dT15 DNA, stronger effect = higher value, concentration not given here
[4] = target: Single-stranded DNA-binding protein (Escherichia coli (strain K12)) (UniProt P0AGE0); assay: E. coli SSB displacement from DNA, counter-screen for HCV NS3 helicase inhibitor project, biochemical, fluorescence polarization, NIH Clinical Collection (AID 743271; in the data active means inhibition above about 28%); details: stronger effect = higher value, concentration not given here
[5] = fluorescence interference in NS3h assay format, artefact control for HCV NS3 helicase inhibitor project, biochemical, NIH Clinical Collection (AID 743272; call rule not given here;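 further: HCV NS3 helicase with a Cy5 labelled single stranded DNA probe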); details: fluorescence interference counterscreen, stronger effect = lower value
[6] = system: Neuropilin-2 / VEGF-C interaction (human); assay: inhibitors of NRP2–VEGF-C binding, biochemical, microplate binding format, z-score (AID 743281; call rule not given here); details: microplate NRP2/VEGF-C binding assay; stronger effect = lower value
[7] = modulation of C. elegans fzo-1 (AID 1259413; call rule not given here;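 further: fzo-1 mutant C. elegans worms in liquid wells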); details: C. elegans fzo-1 modulator screen, mean read-out; stronger effect = higher value
[8] = sensitizers of A549 cells to miR-34 induction, primary screen, imaging, A549 dox-inducible miR-34, nuclei and caspase counts (AID 1347080;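 active means compounds whose cell count with miR-34 switched on is under 0.7 times the count with it off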); details: A549 miR-34 inducible, Hoechst nuclei count, 48 h
[9] = viability rescue of complex I mutant cybrids, primary screen, cell-based, galactose medium, ATP luminescence (AID 1645843;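 active means z-score of at least 1.8 in each of two replicates, scored against plate mean and spread of sample wells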;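 further: positive z means more ATP and so rescue of galactose-driven cybrid death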); details: complex I mutant cybrid cells, 72 h, stronger effect = higher value
[10] = system: F380Y; assay: modulators of BK channel variants, profiling panel, selectivity assay, cell-based, U2OS BacMam, thallium flux, beta subunits (AID 1259406); details: at 30 µM;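 further: initial slope of Thallos dye fluorescence rise after thallium is added; log ratio against the mean of 0.3% DMSO vehicle wells on the same plate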
[11] = system: F380Y/beta1; assay: as above; details: at 30 µM
[12] = system: F380Y/beta2Delta; assay: as above; details: at 30 µM
[13] = system: F380Y/beta4; assay: as above; details: at 30 µM
[14] = target: Calcium-activated potassium channel subunit alpha-1 (Homo sapiens) + Leucine-rich repeat-containing protein 26 (Homo sapiens) (UniProt Q12791+Q2I0M4); assay: as above; details: F380Y/Slo1WT/gamma1, at 30 µM
Calcium-activated potassium channel subunit alpha-1 (Homo sapiens) + Leucine-rich repeat-containing protein 26 (Homo sapiens), sequence (Q2I0M4 whole entry, looked up, one chain of several): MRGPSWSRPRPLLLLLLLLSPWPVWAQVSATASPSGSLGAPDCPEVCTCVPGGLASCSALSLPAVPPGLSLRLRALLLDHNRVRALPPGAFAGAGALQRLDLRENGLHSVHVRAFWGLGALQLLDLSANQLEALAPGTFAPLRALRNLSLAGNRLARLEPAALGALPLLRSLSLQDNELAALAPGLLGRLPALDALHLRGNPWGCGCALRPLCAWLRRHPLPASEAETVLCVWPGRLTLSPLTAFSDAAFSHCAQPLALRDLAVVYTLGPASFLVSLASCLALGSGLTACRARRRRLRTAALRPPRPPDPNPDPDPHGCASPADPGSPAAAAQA

[15] = system: R275C; assay: as above; details: at 30 µM
[16] = system: R275C/beta1; assay: as above; details: at 30 µM
[17] = system: R275C/beta2Delta; assay: as above; details: at 30 µM
[18] = system: R275C/beta4; assay: as above; details: at 30 µM
[19] = system: R275C/Slo1WT/beta2; assay: as above; details: at 30 µM
[20] = stronger effect = lower value, cell number ratio, induced over uninduced
[21] = measured here: relative caspase fold change +Dox/-Dox
[22] = measured here: total cells with miR-34 induction, stronger effect = lower value
[23] = measured here: total cells without miR-34 induction

Nc1ccc2cn[nH]c2c1
1.71: fold change [8, 21]
64.9%: viability [1]
inactive: parasite load remaining [1] 61.3% | fluorescence ratio [2] 0.99 | inhibition [3] -1.09% | inhibition [4] -0.39% | fluorescence ratio [5] 0.98 | z-score [6] -0.807 | mean signal [7] 290 | fold change [8, 20] 0.924 | z-score [9] 0.52 | log fold change Tl+ flux [10] -0.0182 | log fold change Tl+ flux [11] -0.022 | log fold change Tl+ flux [12] 0.0231 | log fold change Tl+ flux [13] -0.00919 | log fold change Tl+ flux [14] 0.0509 | log fold change Tl+ flux [15] -0.0141 | log fold change Tl+ flux [16] -0.000281 | log fold change Tl+ flux [17] 0.0572 | log fold change Tl+ flux [18] -0.0327 | log fold change Tl+ flux [19] 0.0188
8130: cell count [8, 22]
8800: cell count [8, 23]

O=C1c2c(O)cc(O)cc2O[C@H](c2ccc(O)c(O)c2)[C@@H]1O
72.9%: viability [1]
inactive: parasite load remaining [1] 102% | fluorescence ratio [2] 1.01 | inhibition [3] -0.4% | inhibition [4] -1.64% | fluorescence ratio [5] 1.01 | z-score [6] -0.585 | mean signal [7] 251 | log fold change Tl+ flux [10] -0.0094 | log fold change Tl+ flux [11] 0.0164 | log fold change Tl+ flux [12] 0.0588 | log fold change Tl+ flux [13] -0.00507 | log fold change Tl+ flux [14] -0.00714 | log fold change Tl+ flux [15] -0.0635 | log fold change Tl+ flux [16] 6.5e-05 | log fold change Tl+ flux [17] 0.0295 | log fold change Tl+ flux [18] -0.031 | log fold change Tl+ flux [19] -0.00661

CC(COc1ccccc1Cc1ccccc1)N1CCCCC1 (centres undefined)
inactive: parasite load remaining [1] 25.1% | fluorescence ratio [2] 1.04 | inhibition [3] -2.77% | inhibition [4] 3.75% | fluorescence ratio [5] 1.01 | z-score [6] -1.06 | mean signal [7] 222 | fold change [8, 20] 0.815 | z-score [9] -1.81 | log fold change Tl+ flux [10] 0.0907 | log fold change Tl+ flux [12] -0.0416 | log fold change Tl+ flux [14] -0.0112 | log fold change Tl+ flux [17] 0.0368 | log fold change Tl+ flux [18] -0.00829 | log fold change Tl+ flux [19] -0.0412
7840: cell count [8, 23]
active: log fold change Tl+ flux [11] 0.236 | log fold change Tl+ flux [13] 0.194 | log fold change Tl+ flux [15] -0.246 | log fold change Tl+ flux [16] 0.252
6390: cell count [8, 22]
2.34: fold change [8, 21]
82.3%: viability [1]
